# TTR transcr act = increases transthyretin transcription; activation, % at 16.7 µM; AID 1117267; 92,000 tested, 1.3% active; SH-SY5Y TTR promoter Gaussia luciferase, luminescence; 100% = recombinant luciferase protein wells;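 active means activation above the mean of all tested compounds plus 3 SD, cut at about 9.5% in these data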;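 further: cells exposed to compounds for one day before reading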
# HuH7 TTR inh = decreases TTR transcription in HuH7 cells in activator counter-screen. shares compounds with TTR transcr act. HuH7 TTR promoter-Gaussia luciferase reporter, luminescence. inhibition, % at 16.7 µM. 1,100 tested, 4% active;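 active means average inhibition above the solvent-only control wells' mean plus 3 SD, cut at about 15% in these data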;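 further: inhibitors lower well luminescence so higher value means more inhibition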
# TTR up confirm = confirmation of human transthyretin transcription activators. SHSY5Y TTR promoter Gaussia luciferase, luminescence; 100% = purified Lucia enzyme wells, no cells. 1,100 tested, under 10 active. shares compounds with TTR transcr act. activation, % at 16.7 µM;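 active means mean activation above a set limit taken from the earlier primary screen, cut at about 11% in these data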
# Hits are given with their value; – = inactive. The sample as a whole holds a higher share of hits than the screen did.
SMILES,TTR transcr act,others
COC(=O)C[C@@H]1CC[C@H]2[C@H](COc3ccc(NC(=O)c4cccc(C(F)(F)F)c4)cc3C(=O)N2C)O1,–,
CN(C)S(=O)(=O)c1cccc(NC(=O)COC(=O)CCOc2ccccc2)c1,–,
COc1ccc(NC(=O)c2ccccc2SC)cc1OC,12,HuH7 TTR inh=–;TTR up confirm=–
Cc1ccc(S(=O)(=O)n2c3ccc(Cl)cc3c3nc(C)sc32)cc1,17.9,HuH7 TTR inh=–;TTR up confirm=–
O=C(OCC#CCSc1nnc(-c2cccc3ccccc23)o1)C1CCCC1,–,
Cc1ccc(-c2nc3ncccn3c2NC(=O)c2ccc(F)cc2)cc1,–,
CN(C)S(=O)(=O)c1cccc(NC(=O)COC(=O)c2cn(-c3ccccc3)nc2-c2ccccc2)c1,15,HuH7 TTR inh=–;TTR up confirm=–
C=CCn1cc(-c2cccc(Cl)c2)cc(C#N)c1=O,–,
COC(=O)[C@]12C[C@H](CC(=O)NCc3ccc(C)o3)C(=O)N(CCC3=CCCCC3)C1=C[C@H](C1CCCC1)O[C@@H]2C,–,
COP(=O)(O)[C@@H](CC(C)C)NC(=O)OCc1ccccc1,–,
COc1ccc(CNC(=O)OC2CC3CC2[C@H]2CCCCN2C3)cc1 (some centres undefined),–,
C=CCSC1=Nc2cc(OC)c(OC)cc2C2=NC(=O)CN12,31,HuH7 TTR inh=–;TTR up confirm=–
CC(C)N(C[C@@H]1CSCCS(=O)(=O)N1)C(C)C,–,
COc1ccccc1C(=O)n1ccc2ccc(-c3ccc4ccn(Cc5ccc(C#N)cc5)c4c3)cc21,–,
CCCC1CCC2(CCCN2CCOC(=O)Nc2ccccc2)CC1 (centres undefined),–,
Cc1ccc(Cn2cc(COC(=O)NCCc3c[nH]c4ccccc34)nn2)cc1,–,
Clc1ccccc1OCCCCN1CCCCC1,–,
COC(=O)[C@]12C[C@H](CC(=O)NCc3ccc(OC)c(OC)c3)C(=O)N(Cc3cccc4ccccc34)C1=C[C@H](C(C)C)O[C@@H]2C1CC1,–,
COc1ccc(CCNC(=O)c2ccc([N+](=O)[O-])cc2Cl)cc1OC,25.8,HuH7 TTR inh=–;TTR up confirm=–
O=C(NCCNS(=O)(=O)c1ccc(C(F)(F)F)cc1)N1CCOCC1,11.7,HuH7 TTR inh=–;TTR up confirm=–
COC(=O)Cn1cc(C(=O)OC)c2ccccc21,–,
O=C1c2ccccc2C(=O)N1CCN1CCCCC1,–,
COc1ccc(CNC(=O)CN2C(=O)COc3ccc(S(=O)(=O)N4CCCC4)cc32)cc1,–,
CCOc1ccc(NC(=O)Cn2nnc(C(=O)NCc3cccs3)c2N)cc1,21,HuH7 TTR inh=–;TTR up confirm=–
O=C(NCCc1ccccc1)OCc1cn(-c2ccc(Cl)cc2)nn1,–,
SMILES,TTR transcr act,others
CCC(CC)NC(=O)O[C@H]1CC[C@@]23CCCN2C(=O)CCC[C@H]3[C@H]1C,–,
Cc1ccc2c(n1)sc1c(-c3ccccc3)c(C#N)c(N)nc12,–,
CCOC(=O)c1ccc(NC(=O)c2cccc(C)c2[N+](=O)[O-])cc1,–,
COC(=O)[C@]12C[C@H](CC(=O)NCCCN3CCCC3=O)C(=O)N(Cc3cccc4ccccc34)C1=C[C@H](C(C)C)O[C@@H]2C1CC1,–,
Cc1cc2nc(-c3ccco3)cc(C(F)(F)F)n2n1,–,
Cn1cnc(Sc2ncnc3nc[nH]c23)c1[N+](=O)[O-],38,HuH7 TTR inh=–;TTR up confirm=–
CC1(C)C=C2C(N(CC3CC3)C(=N)N2C(=O)OCc2ccccc2)n2c(=O)n(-c3ccccc3)c(=O)n21 (centres undefined),–,
O=C(c1ccccc1)c1ccc(C(=O)N2CCOCC2)cc1,–,
COC(=O)[C@]12C[C@H](CC(=O)NCc3ccccc3)C(=O)N(CCc3ccc(OC)c(OC)c3)C1=C[C@H](C(C)C)O[C@@H]2C1CC1,–,
COc1ccccc1C(CNC(=O)c1cc(S(=O)(=O)N2CCOCC2)ccc1C)N1CCCC1 (centres undefined),–,
COc1ccc(-n2c(SCC(=O)Nc3cc(C)on3)nc3c([nH]c4ccccc43)c2=O)cc1,–,
O=C(OCC#CCSc1nnc(-c2cccc3ccccc23)o1)c1cccc(F)c1,–,
O=C1CCC[C@H]2C[C@H](NCc3ccc(Cl)c(C(F)(F)F)c3)CC[C@]23CCCN13,–,
CCC[C@H]1[C@@H](OC(=O)NCc2ccco2)CC[C@@]23CCCN2C(=O)CCC[C@@H]13,–,
COC[C@H]1CCCN1c1ccc2c(c1)O[C@H](C)CCN(C1CC1)S2(=O)=O,–,
COC(=O)[C@]12C[C@H](CC(=O)N3CCCC3)C(=O)N(Cc3ccco3)C1=C[C@H](C1CCCC1)O[C@@H]2C,–,
C[C@H](CO)N1C[C@H](C)[C@@H](CN(C)C(=O)c2ccc(F)cc2)Oc2cc(Br)ccc2S1(=O)=O,–,
O=C(O)c1cc(-c2ccccc2)nn1CC1CC(c2cccnc2)=NO1 (centres undefined),14.7,HuH7 TTR inh=–;TTR up confirm=–
O=C(OCc1cn(Cc2ccc(Cl)cc2)nn1)N1CCOCC1,–,
OC(C#CCN1CCCC1)c1ccccc1 (centres undefined),–,
CCCCn1nnnc1C1c2ccccc2OCC(=O)N1Cc1ccc2c(c1)OCO2 (centres undefined),–,
Cc1ccc(NC(=O)N(Cc2cccs2)Cc2cc3cc4c(cc3[nH]c2=O)OCO4)cc1,–,
O=C(COc1ccccc1)Nc1ccc(-c2nnc(-c3ccco3)o2)cc1,19.1,HuH7 TTR inh=–;TTR up confirm=–
Cc1ccc(NC(=O)[C@@H]2CCCN2S(=O)(=O)c2cccc3cccnc23)c(C)c1,–,
CN(C)[C@@H]1CCN(c2ccc3c(c2)O[C@@H]2CCN(C2)S3(=O)=O)C1,–,
SMILES,TTR transcr act,others
Fc1c(-c2ccc3ncnc(NCc4cccs4)c3c2)ccc2c1OCO2,–,
Cc1nc(C(=O)NNC(=O)Nc2ccc(Cl)cc2)cs1,–,
COC(=O)[C@]1(C)CN(C(=O)OC(C)(C)C)C2=C1C(=O)C[C@](C)(C(=O)OC(C)(C)C)C2,–,
CCN(CC)S(=O)(=O)c1ccc2c(c1)nc(SC(C)C(N)=O)n2-c1ccc(OC)cc1 (centres undefined),26,HuH7 TTR inh=–;TTR up confirm=–
COc1ccc(NC(=O)c2c(C)nn(-c3ccccc3)c2Cl)cc1,–,
O=C(N/N=C/c1ccc([N+](=O)[O-])o1)C(=O)Nc1ccc(C(=O)O)cc1,–,
CC(C)(C)c1cc(C(=O)NC2CC2)n(Cc2ccc(F)cc2)n1,9.7,HuH7 TTR inh=–;TTR up confirm=–
COc1ccc(-n2nnnc2SC(C)C(N)=O)cc1 (centres undefined),–,
CCCC[C@H]1C2CC(OC(=O)Nc3ccccc3OC)C(C2)[C@H]2CCCCN21 (some centres undefined),–,
CCCCCCc1ccc(NC(=O)[C@@H]2CC=C[C@@H]3CCN(Cc4ccccc4)C(=O)[C@@H]32)cc1,–,
O=C(Nc1ccc(Br)c(C(F)(F)F)c1)[C@@H]1CC=C[C@@H]2CCN(CC3CC3)C(=O)[C@@H]21,–,
COc1cc(O)c(C(CC(=O)N2CC(C)OC(C)C2)c2ccc3c(c2)OCO3)c(OC)c1 (centres undefined),–,
Cc1ccc(CN2CCCCC(NC(=O)Nc3cccc(F)c3)C2=O)cc1 (centres undefined),–,
Cc1ccc(C(=O)O/N=C(\c2ccccc2)c2cccnc2)cc1,–,
CCCNC(=O)Nc1ccc2c(c1)C(=O)N(C)[C@H]1CC[C@@H](CC(=O)OC)O[C@H]1CO2,–,
CC(=O)c1ccc(N2C(=NC(=O)COc3ccccc3)SC3CS(=O)(=O)CC32)cc1 (centres undefined),10.4,HuH7 TTR inh=–;TTR up confirm=–
COc1cc(OC)cc(C(C)c2ccc(-c3ccccc3)cc2)c1 (centres undefined),–,

# Screens (PubChem BioAssay)
